TDP1 cell CPT: qHTS for Inhibitors of human tyrosyl-DNA phosphodiesterase 1 (TDP1): qHTS in cells in presence of CPT; chicken DT40 Tdp1-/-;hTDP1 cells + 20 nM CPT, ATP luminescence, 48 h; Potency, µM (highest dose often 46.2 µM), usual class: inhibitors; actives 12% (n = 420,000); AID 686979, 2013; also: nearly all actives have a fitted effect of over 55% in size
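Chicken DT40 Tdp1-/- cells complemented with human TDP1, 400 cells/well, exposed to compounds plus 20 nM camptothecin for at least 48 h at 37 C; viability read as ATP content by CellTiter-Glo luminescence.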
TGFb inhibitor: qHTS for Inhibitors of TGF-b; HepG2 CAGA-GFP TGF-b/SMAD3 reporter, GFP fluorescence, 18 h; TGF-beta stimulated, 500 pg/mL final; actives 1.2% (n = 410,000); Potency, µM (highest dose often 46.1 µM), usual class: inhibitors; also: nearly all actives have a fitted effect of over 65% in size
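Inhibition of TGF-beta-driven CAGA-GFP reporter expression in HEPG2 cells is measured by cellular GFP fluorescence after 18 h stimulation with 500 pg/mL recombinant TGF-beta in 1% FBS medium at 37 degrees C.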
HepG2 viability: qHTS for Inhibitors of TGF-b: Cytotox Counterscreen. HepG2 CAGA-GFP viability, ATP luminescence, 18 h. actives 0.76% (n = 410,000). Potency, µM (highest dose often 46.1 µM), most hits filed as cytotoxic. AID 588856, 2011
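CellTiter-Glo luminescence gave cytotoxicity after 18 hours at 37 degrees C. The cells were HepG2 CAGA-GFP in 1% FBS DMEM, stimulated with 500 pg/mL TGF-beta after compound addition. %Activity was normalised to no-cell wells (complete cell-killing) and DMSO (no toxicity), and curves were fitted and classified.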
ATXN viability: Viability Counterscreen for Primary qHTS for Inhibitors of ATXN expression; S2 cells (HEK-293 line with an ATXN2-luciferase reporter) viability, CellTiter-Fluor protease fluorescence, 24 h; Potency, µM (top dose mostly 56.7 µM), actives largely listed as cytotoxic; actives 0.49% (n = 400,000); also: nearly all actives have a fitted effect of over 40% in size
DT40 TDP1 no CPT: qHTS for Inhibitors of human tyrosyl-DNA phosphodiesterase 1 (TDP1): qHTS in cells in absence of CPT. DT40 Tdp1-/- hTDP1 cells, no CPT, ATP luminescence, 48 h. Potency, µM (titrated, usually from 46.2 µM), hits mostly inhibitors. actives 15% (n = 420,000). AID 686978, 2013; also: nearly all actives have a fitted effect of over 55% in size
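DT40 Tdp1-/-;hTDP1 cells, no CPT (DMSO vehicle only), 400 cells/well; compounds pin-transferred; ≥48 hr, 37 °C; CellTiter-Glo 30 min RT dark, luminescence read.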
ATXN2 expr inh: Primary qHTS for Inhibitors of ATXN expression; HEK-293 ATXN2-luciferase reporter, luminescence, 24 h; Potency, µM (titrated, usually from 57 µM), actives largely listed as inhibitors; AID 1745845, 2022; actives 0.72% (n = 360,000); also: nearly all actives have a fitted effect of over 55% in size
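ATXN2-luciferase reporter cells (luciferase flanked by upstream and downstream ATXN2 gene portions) were treated 24 h at 37 °C with compounds at up to 57 uM. SteadyGlo luminescence gave expression; GF-AFC fluorescence gave viability.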
Hits are given with their value; – = inactive; ? = inconclusive; · = no result shown; [ ] = dose if it differs, or a comment. Shown are actives, neighbours in structure and some others; about 17% of the full set was active somewhere. Calls follow the shape of the dose curve; as a rule, active = well fitted curve in the direction sought with a large enough effect; inconclusive = small, poorly fitted or top-dose-only effect, or another doubt; inactive = no such curve, though single readings can be large; an effect the other way counts as inactive or inconclusive.

SMILES | TDP1 cell CPT | TGFb inhibitor | HepG2 viability | ATXN viability | DT40 TDP1 no CPT | ATXN2 expr inh
Cc1ccc(N(C)C(=O)C2CCN(S(=O)(=O)c3c(C)noc3/C=C/c3c(C)cc(C)cc3C)CC2)cc1 | ? | ? | – | · | 21µM | ·
CCN(CC)S(=O)(=O)c1cccc(C(=O)Nc2cc(C)on2)c1 | – | – | – | – | – | –
N#Cc1nc(-c2ccc(OCc3ccccc3)cc2)oc1NCCCn1ccnc1 | ? | – | – | ? | 20.6µM | ?
N=c1c(C(=O)NCc2ccco2)cc2c(=O)n3ccccc3nc2n1CCc1ccccc1 | 18.4µM | ? | – | – | 20.6µM | –
COc1ccc(CC(=O)Nc2nc(-c3ccc(F)c(F)c3)cs2)cc1 | 20.6µM | ? | – | – | 16.4µM | ?
O=C(NC(Cc1ccccc1)C(=O)O)OCC1c2ccccc2-c2ccccc21 (centres undefined) | – | – | – | – | – | –
CC(C)(C)C(=O)COC(=O)c1c2c(nc3ccccc13)CCC2 | – | – | – | – | – | –
COc1ccc(C(NC(=O)C2CCN(CCOc3ccc(F)cc3)CC2)c2cccs2)cc1 (centres undefined) | ? | – | – | – | ? | –
CCOC(=O)C1CCN(CC(=O)Nc2cc(S(=O)(=O)N3CCCCC3)ccc2Cl)CC1 | 20.6µM | – | – | – | 20.6µM | –
O=S(=O)(NCc1ccccc1Cl)c1ccc(-c2cnc(C3CC3)o2)cc1 | 3.7µM | ? | – | ? | 2.9µM | ?
CCC(=O)Nc1ccc(C)cc1-c1nc2ccccc2n(CC(=O)Nc2ccccc2Cl)c1=O | ? | – | – | · | – | ·
CCOc1cc(/C=C2\COc3ccccc3C2=O)ccc1OCC(=O)N(C)C | ? | ? | – | – | 10.3µM | –
COc1ccc(Oc2ccccc2C=O)cc1 | 12µM | – | – | – | 5.8µM | –
CCn1c(=O)c([N+](=O)[O-])c(N2CCSCC2)c2ccccc21 | ? | – | – | – | 23µM | –
COc1ccc(N2CC(NC(=O)/C=C\c3ccccc3)CC2=O)cc1 (centres undefined) | – | – | – | · | – | ·
COc1ccc(N2CCN(C(c3ccccc3)c3nnnn3C(C)C)CC2)cc1 (centres undefined) | ? | – | – | · | ? | ·
COc1cccc(/C=N/NC(=O)c2ccc(=O)n(C)c2)c1OC | – | – | – | – | – | –
CC(C)Oc1ccc(C(=O)Nc2ccc(S(=O)(=O)N3CCN(C)CC3)cc2)cc1 | ? | ? | – | – | ? | –
COc1ccc(C(=O)N/N=C/c2ccc(OC)c(COc3c(F)c(F)cc(F)c3F)c2)cc1 | ? | – | – | – | – | –
CCN(CC)S(=O)(=O)c1cc(NC(=O)Cc2ccc(S(=O)(=O)N3CCOCC3)s2)ccc1Cl | 20.6µM | ? | – | – | 13µM | ?
CCc1cccc(NC(=O)CCc2c(C)nn(-c3ccc(N4CCCCC4)nn3)c2C)c1 | – | – | – | – | ? | –
CCN1CCN(C(=O)NC(C(=O)NC2C(=O)N3C2SC(C)(C)C3C(=O)O)c2ccccc2)C(=O)C1=O (centres undefined) | – | · | · | · | – | ·
C=CC[C@@H](CC(=O)N[C@@H](CO)Cc1ccccc1)C(=O)N[C@@H](COC(=O)[C@@H](CC=C)CC(=O)OC(C)(C)C)Cc1c[nH]c2ccccc12 | 21µM | ? | – | ? | 13µM | –
CC(C)c1ccc(NC(=O)c2ccc(-c3ccnn3C)c3ccoc23)cc1 | 16.4µM | – | – | ? | 20.6µM | ?
